Potency and affinity values are given separately. Inconclusive results are not listed. Entries that show only a call come without a potency. The source made the active and inactive calls. How the calls were made is not given here.
Legend:
[1] = IGROV1 cell killing – plate reader, dry powder samples, PAX8 inhibitor project, dose response (AID 743043); details: IGROV1 ovarian cancer cell cytotoxicity; series mostly up to 50 µM;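 further: more negative means fewer viable cells or more cytotoxicity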
[2] = toxicity toward immortalized ovarian surface epithelium – cell-based, plate reader, dry powder samples, cytotoxicity control for PAX8 inhibitor project, dose response (AID 743045); details: IOSE-T80 ovarian epithelial cells; series mostly up to 50 µM;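 further: more negative values mean more cell killing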

For `O=C(N1CCCCC1)[C@@]1(CCS(=O)(=O)c2ccccc2)N=C(c2ccc(OCCCO)cc2)O[C@H]1c1ccccc1`, the outcome [1] was “inactive” and the outcome [2] was “inactive”.

From PubChem BioAssay
